Data reported in PubChem BioAssay (NCATS).
Where “and” joins values, the source holds several entries; their conditions need not be identical. Equal entries are not always repeated. Inconclusive results are not listed. Calls of active or inactive are those of the source. Unless noted, the call rests on the fitted dose curve; in most records, active means well fitted curve in the direction sought with a large enough effect; inconclusive means small, poorly fitted or top-dose-only effect, or another doubt; inactive means no such curve, though single readings can be large; an effect the other way counts as inactive or inconclusive.

Experiments:
[1] = biological target: Peroxisome proliferator-activated receptor delta (Homo sapiens) (UniProt Q03181); assay: qHTS assay for small molecule antagonists of peroxisome proliferator-activated receptor delta signaling (AID 588535; active means well fitted inhibition curve with a large enough effect in the signal ratio, with a control signal flat, not every such curve was filed as active; the % refers to the signal ratio)
Chain of Peroxisome proliferator-activated receptor delta (Homo sapiens) (Q03181 whole entry, looked up): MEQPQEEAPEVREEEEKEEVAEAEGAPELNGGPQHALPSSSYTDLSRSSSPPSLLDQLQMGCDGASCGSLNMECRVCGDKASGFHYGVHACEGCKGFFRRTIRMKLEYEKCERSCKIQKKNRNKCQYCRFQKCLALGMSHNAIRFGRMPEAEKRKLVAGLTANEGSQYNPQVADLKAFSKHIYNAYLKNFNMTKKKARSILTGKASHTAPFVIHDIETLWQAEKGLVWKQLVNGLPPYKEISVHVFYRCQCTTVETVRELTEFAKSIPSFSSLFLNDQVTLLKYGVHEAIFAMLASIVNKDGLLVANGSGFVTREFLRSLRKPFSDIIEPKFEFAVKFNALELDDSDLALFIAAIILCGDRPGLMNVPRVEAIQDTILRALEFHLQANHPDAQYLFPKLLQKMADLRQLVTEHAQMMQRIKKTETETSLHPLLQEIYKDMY
In short: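 HEK293T PPAR-delta-UAS-bla cells, 4000/well, 2% charcoal/dextran FBS; 5 h 37 C; cpd titration; 18 h 37 C; CCF4 2 h RT; FI 460/530 nm; Hill fit → IC50, efficacy.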

[2] = biological target: Peroxisome proliferator-activated receptor gamma (Homo sapiens) (UniProt P37231); assay: qHTS assay for small molecule agonists of peroxisome proliferator-activated receptor gamma signaling (AID 588536; active means well fitted curve in the direction sought with a large enough effect in the signal ratio, with a control signal flat, not every such curve was filed as active; the % refers to the signal ratio;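 further: 0% = DMSO basal wells and 100% = rosiglitazone at 2 µM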)
Chain of Peroxisome proliferator-activated receptor gamma (Homo sapiens) (P37231 whole entry, looked up): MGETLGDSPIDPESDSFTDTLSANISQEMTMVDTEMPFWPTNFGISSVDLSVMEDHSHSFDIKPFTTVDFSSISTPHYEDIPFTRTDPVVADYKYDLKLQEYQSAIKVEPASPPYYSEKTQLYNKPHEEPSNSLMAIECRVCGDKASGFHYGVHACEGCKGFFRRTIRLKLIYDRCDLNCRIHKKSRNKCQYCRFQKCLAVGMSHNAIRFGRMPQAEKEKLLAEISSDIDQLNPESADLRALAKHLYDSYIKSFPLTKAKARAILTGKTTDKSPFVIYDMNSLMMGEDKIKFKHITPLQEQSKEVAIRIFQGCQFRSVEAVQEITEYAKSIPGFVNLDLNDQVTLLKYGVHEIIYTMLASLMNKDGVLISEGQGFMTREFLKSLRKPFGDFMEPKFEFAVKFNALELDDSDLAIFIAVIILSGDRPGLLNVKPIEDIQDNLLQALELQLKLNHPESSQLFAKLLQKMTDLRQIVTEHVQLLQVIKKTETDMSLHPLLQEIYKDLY
In short: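 GeneBLAzer PPAR-gamma-UAS-bla HEK293 cells in 1% charcoal/dextran-treated FBS medium were treated 16 h at 37 C with compounds. Beta-lactamase activity was read by CCF4 ratio (460/530 nm). Response was normalized to 2 uM rosiglitazone (100%) and DMSO, then Hill-fitted for EC50 and efficacy.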

[3] = biological target: Peroxisome proliferator-activated receptor gamma (Homo sapiens) (UniProt P37231); assay: qHTS assay for small molecule antagonists of peroxisome proliferator-activated receptor gamma signaling (AID 588537; active means well fitted inhibition curve with a large enough effect in the signal ratio, with a control signal flat, not every such curve was filed as active; the % refers to the signal ratio;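 further: reporter cells co-stimulated with 50 nM rosiglitazone agonist during compound treatment; % of control where 0% means no effect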)
In short: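 Antagonist mode, beta-lactamase reporter in HEK293; charcoal/dextran FBS 1%; 3000 cells/well, 37 C 6-6.5 h; cpd titration + rosiglitazone 50 nM final, 16 h 37 C; CCF4, 2 h RT; 460/530 nm; Hill fit → IC50, efficacy.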

[4] = biological target: Vitamin D3 receptor (Homo sapiens) (UniProt P11473); assay: qHTS assay for small molecule antagonists of vitamin D receptor signaling (AID 588541; calls by dose curve;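 further: receptor activated by calcitriol during compound treatment; series mostly up to about 77 µM; on the % scale 0 is the no-effect control and ±100 the full control effect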)
Chain of Vitamin D3 receptor (Homo sapiens) (P11473 whole entry, looked up): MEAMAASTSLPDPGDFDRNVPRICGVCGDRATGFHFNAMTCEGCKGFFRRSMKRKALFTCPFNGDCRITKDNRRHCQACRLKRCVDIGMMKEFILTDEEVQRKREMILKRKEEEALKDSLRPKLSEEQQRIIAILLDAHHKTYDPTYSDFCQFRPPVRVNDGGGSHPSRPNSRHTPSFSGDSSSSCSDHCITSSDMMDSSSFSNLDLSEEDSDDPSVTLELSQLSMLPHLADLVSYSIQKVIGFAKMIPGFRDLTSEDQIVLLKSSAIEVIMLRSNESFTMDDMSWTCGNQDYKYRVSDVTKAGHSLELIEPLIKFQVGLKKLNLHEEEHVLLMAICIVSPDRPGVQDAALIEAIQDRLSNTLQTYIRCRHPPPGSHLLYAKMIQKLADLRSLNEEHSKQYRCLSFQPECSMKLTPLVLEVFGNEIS
In short: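 Antagonist-mode beta-lactamase reporter assay: HEK293T VDR-UAS-bla cells were exposed to titrated compound alongside 1-alpha,25-dihydroxyvitamin D3 at 3 nM final for 16 h. Values were normalized to the 50 nM agonist control and DMSO basal, with IC50 and efficacy from Hill equation fits.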

[5] = biological target: Vitamin D3 receptor (Homo sapiens) (UniProt P11473); assay: qHTS assay for small molecule agonists of vitamin D receptor signaling (AID 588543; calls by dose curve;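 further: 0% = DMSO basal and 100% = reference agonist control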)
In short: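 Measured: β-lactamase reporter activity (CCF4, 405 nm excitation, 460/530 nm emission) in HEK293T VDR-UAS-bla cells after 16 h compound exposure at 37 °C. Normalization against 50 nM 1α,25-dihydroxyvitamin D3 and DMSO; Hill-fit EC50.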

[6] = qHTS assay for small molecule agonists of retinoid X receptor alpha signaling (AID 588544); settings: HEK293T RXRa-UAS-bla, beta-lactamase reporter, 18 h; 530 nm emission
[7] = biological target: Thyroid hormone receptor beta (Homo sapiens) (UniProt P10828); assay: qHTS assay for small molecule agonists of thyroid hormone receptor beta signaling (AID 588545; calls by dose curve;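 further: 0% = DMSO only and 100% = 10 nM T3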)
Chain of Thyroid hormone receptor beta (Homo sapiens) (P10828 whole entry, looked up): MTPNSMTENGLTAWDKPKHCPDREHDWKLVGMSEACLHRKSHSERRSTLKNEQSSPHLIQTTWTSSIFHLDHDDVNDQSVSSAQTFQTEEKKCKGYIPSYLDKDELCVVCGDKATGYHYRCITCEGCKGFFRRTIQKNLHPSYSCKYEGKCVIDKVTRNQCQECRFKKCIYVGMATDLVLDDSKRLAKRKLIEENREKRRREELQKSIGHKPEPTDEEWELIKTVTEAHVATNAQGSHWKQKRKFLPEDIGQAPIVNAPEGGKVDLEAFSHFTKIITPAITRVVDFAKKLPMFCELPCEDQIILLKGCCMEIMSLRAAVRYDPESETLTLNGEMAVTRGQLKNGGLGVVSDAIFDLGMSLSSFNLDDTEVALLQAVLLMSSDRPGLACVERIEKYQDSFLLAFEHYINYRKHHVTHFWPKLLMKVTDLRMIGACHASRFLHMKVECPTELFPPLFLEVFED
In short: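 Compounds were tested as agonists in TR-UAS-bla-GripTite HEK 293 cells. After 18 hrs at 37 C, CCF4 substrate was added and fluorescence read after 2 hrs at room temperature.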

[8] = qHTS assay for small molecule antagonists of retinoid X receptor alpha signaling (AID 588546; active means well fitted inhibition curve with a large enough effect in the signal ratio, with a control signal flat, not every such curve was filed as active; the % refers to the signal ratio;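 further: cells stimulated with 9-cis-retinoic acid as agonist; on the % scale 0 is the no-effect control and ±100 the full control effect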); settings: HEK293T RXRa-UAS-bla, beta-lactamase ratio, antagonist mode; measured here: W530 green channel, cytotoxicity proxy
In short: (§1)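 Beta-lactamase reporter inhibition, read as CCF4 fluorescence ratio (ex 405, em 460/530 nm) after 2 h at RT. HEK293T UAS-bla cells, 2500/well, were stimulated with 9-cis-RA at 500 or 100 nM final alongside test compound for 18 h at 37 C.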

[9] = biological target: Retinoic acid receptor RXR-alpha (Homo sapiens) (UniProt P19793); assay: as above; settings: HEK293T RXRa-UAS-bla, beta-lactamase ratio, antagonist mode
Chain of Retinoic acid receptor RXR-alpha (Homo sapiens) (P19793 whole entry, looked up): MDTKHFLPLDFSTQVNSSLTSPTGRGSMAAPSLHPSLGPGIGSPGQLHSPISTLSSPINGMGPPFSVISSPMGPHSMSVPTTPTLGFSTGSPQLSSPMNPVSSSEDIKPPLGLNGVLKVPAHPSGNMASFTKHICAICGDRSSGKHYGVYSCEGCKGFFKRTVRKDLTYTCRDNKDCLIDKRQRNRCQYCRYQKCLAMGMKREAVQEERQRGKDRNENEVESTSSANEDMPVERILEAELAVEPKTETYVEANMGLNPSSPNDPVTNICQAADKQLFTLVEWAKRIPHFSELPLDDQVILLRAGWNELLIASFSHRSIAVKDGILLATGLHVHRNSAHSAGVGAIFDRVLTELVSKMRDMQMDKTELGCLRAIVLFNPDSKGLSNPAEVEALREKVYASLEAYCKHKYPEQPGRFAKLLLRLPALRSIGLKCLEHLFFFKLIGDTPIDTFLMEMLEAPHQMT
In short: as §1

[10] = biological target: Thyroid hormone receptor beta (Homo sapiens) (UniProt P10828); assay: qHTS assay for small molecule antagonists of thyroid hormone receptor beta signaling (AID 588547; active means well fitted inhibition curve with a large enough effect in the signal ratio, with a control signal flat, not every such curve was filed as active; the % refers to the signal ratio;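 further: cells stimulated with 0.4 nM T3 agonist during compound exposure; series mostly up to about 77 µM; on the % scale 0 is the no-effect control and ±100 the full control effect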); settings: TR-UAS-bla HEK293, beta-lactamase ratio, antagonist mode, 18 h
In short: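 Inhibition of T3-driven (0.4nM final) beta-lactamase reporter activity was measured over 0.59 nM to 92 uM compound after 18 h at 37 C. The cells were GripTite HEK293 TR-UAS-bla in charcoal/dextran-stripped serum, with CCF4 ratio read-out and IC50 from Hill fits.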

[11] = biological target: Voltage-gated inwardly rectifying potassium channel KCNH2 (Homo sapiens) (UniProt Q12809); assay: qHTS Assay for Small Molecule Inhibitors of the Human hERG Channel Activity (AID 588834);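 further: top concentration of the series differs between compounds; on the % scale 0 is the no-effect control and ±100 the full control effect; lower thallium flux fluorescence means stronger hERG block; nearly all actives have a fitted effect of over 50% in size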
Chain of Voltage-gated inwardly rectifying potassium channel KCNH2 (Homo sapiens) (Q12809 whole entry, looked up): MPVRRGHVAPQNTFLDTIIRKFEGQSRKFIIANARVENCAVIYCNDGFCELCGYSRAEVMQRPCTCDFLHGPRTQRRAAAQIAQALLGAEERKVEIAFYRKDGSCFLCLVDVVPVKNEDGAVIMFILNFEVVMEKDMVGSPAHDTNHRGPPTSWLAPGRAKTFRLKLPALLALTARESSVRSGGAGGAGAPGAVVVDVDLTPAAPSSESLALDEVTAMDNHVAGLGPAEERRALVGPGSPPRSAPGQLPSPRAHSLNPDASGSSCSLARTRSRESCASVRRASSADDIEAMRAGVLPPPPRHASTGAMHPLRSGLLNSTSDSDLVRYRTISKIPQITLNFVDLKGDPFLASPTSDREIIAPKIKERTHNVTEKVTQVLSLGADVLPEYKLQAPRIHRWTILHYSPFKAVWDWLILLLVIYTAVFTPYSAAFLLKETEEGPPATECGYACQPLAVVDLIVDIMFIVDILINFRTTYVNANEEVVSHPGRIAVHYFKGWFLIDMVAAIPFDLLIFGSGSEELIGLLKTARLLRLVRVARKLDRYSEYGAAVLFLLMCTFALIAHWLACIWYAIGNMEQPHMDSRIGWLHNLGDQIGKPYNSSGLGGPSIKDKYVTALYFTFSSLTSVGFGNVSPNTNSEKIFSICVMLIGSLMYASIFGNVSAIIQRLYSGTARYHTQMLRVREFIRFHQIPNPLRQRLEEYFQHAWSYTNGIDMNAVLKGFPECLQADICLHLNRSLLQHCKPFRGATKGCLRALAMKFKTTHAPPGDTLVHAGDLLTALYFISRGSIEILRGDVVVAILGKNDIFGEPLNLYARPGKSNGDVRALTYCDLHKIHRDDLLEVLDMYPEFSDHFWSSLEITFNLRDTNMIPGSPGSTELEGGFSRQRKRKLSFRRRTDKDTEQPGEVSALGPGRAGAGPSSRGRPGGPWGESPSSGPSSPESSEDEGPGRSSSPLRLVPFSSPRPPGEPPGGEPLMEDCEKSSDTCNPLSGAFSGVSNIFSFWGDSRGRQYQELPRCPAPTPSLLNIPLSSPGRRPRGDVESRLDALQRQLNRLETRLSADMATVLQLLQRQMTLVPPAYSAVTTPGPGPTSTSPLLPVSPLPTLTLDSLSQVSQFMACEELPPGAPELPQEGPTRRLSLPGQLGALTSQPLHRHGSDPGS
In short: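 Blockade is seen as reduced FluxOR thallium-flux fluorescence in U2OS cells expressing hERG from a BacMam construct, in Opti-MEM with 2% FCS. Concentration-response data fitted to the Hill equation for AC50.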

[12] = qHTS assay for small molecule agonists of the antioxidant response element (ARE) signaling pathway (AID 651741; active means well fitted activation curve with a large enough effect in the signal ratio; the % refers to the signal ratio; further: % of control where 0% means no effect)
In short: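 Quantitative HTS in HepG2 cells stably expressing an ARE-beta-lactamase reporter; 16 h compound exposure at 37 C, followed by 2 h room-temperature incubation with LiveBLAzer B/G FRET substrate and fluorescence measurement.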

[13] = qHTS assay for small molecule activators of the p53 signaling pathway (AID 651743; active means well fitted activation curve with a large enough effect in the signal ratio, not every such curve was filed as active; the % refers to the signal ratio; further: series mostly up to about 92 µM; % of control where 0% means no effect); settings: HCT-116 p53RE-bla, beta-lactamase FRET ratio, 16 h; activation: stronger effect = higher value
In short: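 Read-out is fluorescence intensity from the LiveBLAzer B/G FRET substrate, added for 2 hours at room temperature after HCT-116 p53RE-bla cells had been incubated with compounds for 16 hours at 37 C.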

[14] = qHTS assay for small molecule activators of the nuclear factor-kappa B (NF-kB) signaling pathway (AID 651749; active means well fitted activation curve with a large enough effect in the signal ratio; the % refers to the signal ratio; further: series mostly up to about 77 µM; % of control where 0% means no effect); settings: NF-kB-bla ME-180 cells, beta-lactamase FRET ratio, 16 h; stronger effect = higher value
In short: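 Readout: beta-lactamase reporter driven by an NF-kB response element, detected fluorescently as loss of FRET. Cells were the ME-180 line, treated 16 hr at 37C with pin-transferred compound.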

[15] = qHTS assay for small molecule disruptors of the mitochondrial membrane potential - 1 hr assay (AID 651754; calls by dose curve; further: on the % scale 0 is the no-effect control and ±100 the full control effect; nearly all actives have a fitted effect of over 35% in size)
In short: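 HepG2, 2,000 cells/well, overnight attachment; cpd or DMSO 1 hr, 37C/5% CO2; Mito-MPS dye 30 min, 37C; fluorescence monomer (490/535) and aggregate (540/590).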

[16] = qHTS assay for small molecule disruptors of the mitochondrial membrane potential - 5 hr assay (AID 651755; calls by dose curve; further: on the % scale 0 is the no-effect control and ±100 the full control effect; nearly all actives have a fitted effect of over 40% in size)
In short: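 HepG2, 2,000 cells/well, overnight attach; cpd or DMSO 5 hr, 37C/5% CO2; Mito-MPS 30 min 37C; fluor 490/535 + 540/590 nm.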

[17] = qHTS assay to identify small molecules that stimulate interleukin-8 (IL-8) secretion (AID 651758; active means well fitted activation curve with a large enough effect in the signal ratio; the % refers to the signal ratio; further: 0% is about no effect)
In short: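 Secreted IL-8 measured by TR-FRET sandwich (cryptate and XL665 antibodies) from THP-1 cells exposed to compound overnight (16 hrs, 37 C).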

[18] = qHTS assay for environmental chemicals that activate the Aryl hydrocarbon Receptor (AhR) signaling pathway (AID 651777); settings: 1A2-DRE human hepatoma cells, luciferase, 24 h; activation: stronger effect = higher value; further: % of control where 0% means no effect; nearly all actives have a fitted effect of over 15% in size
In short: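 Induction of CYP1A2 transcription through AhR is detected by luciferase in 1A2-DRE hepatoma cells. Compounds or DMSO act for 24 hr at 37 C before a 30 min One-Glo step at room temperature.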

[19] = biological target: Peroxisome proliferator-activated receptor alpha (Homo sapiens) (UniProt Q07869); assay: qHTS assay for small molecule agonists of the peroxisome proliferator-activated receptor alpha (PPARalpha) signaling pathway (AID 651778); settings: PathHunter PPARalpha complementation, chemiluminescence, 6 h; max response: stronger effect = higher value; further: % of control where 0% means no effect
Chain of Peroxisome proliferator-activated receptor alpha (Homo sapiens) (Q07869 whole entry, looked up): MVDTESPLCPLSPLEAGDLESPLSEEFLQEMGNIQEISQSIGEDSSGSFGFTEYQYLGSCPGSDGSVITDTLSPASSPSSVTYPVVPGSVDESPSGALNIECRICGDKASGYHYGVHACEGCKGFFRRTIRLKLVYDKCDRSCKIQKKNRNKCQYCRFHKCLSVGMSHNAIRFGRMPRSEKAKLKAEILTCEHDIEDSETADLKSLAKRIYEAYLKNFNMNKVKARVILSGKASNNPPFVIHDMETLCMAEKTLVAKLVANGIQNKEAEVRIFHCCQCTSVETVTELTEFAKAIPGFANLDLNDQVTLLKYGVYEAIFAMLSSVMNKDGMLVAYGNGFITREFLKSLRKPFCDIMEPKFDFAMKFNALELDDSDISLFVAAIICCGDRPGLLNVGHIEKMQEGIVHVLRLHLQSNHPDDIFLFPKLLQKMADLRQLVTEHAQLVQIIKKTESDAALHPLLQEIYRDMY
In short: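 Chemiluminescence from complemented enzyme reported PPARalpha activation in cells after 6 hr of compound treatment at 37 C. The detection reagent was incubated for 60 min at room temperature, and compounds were scored as agonists.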

[20] = qHTS assay for small molecule agonists of the antioxidant response element (ARE) signaling pathway measured by Nrf2-dependant transcriptional activity (AID 720636; active means well fitted curve in the direction sought with a large enough effect in the repeat runs; an effect the other way counts as inactive or inconclusive;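 further: HepG2 cells with an ARE-driven luciferase reporter; % of control where 0% means no effect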)
In short: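 We exposed ARE-luc HepG2 cells, seeded in assay medium with 1% dialyzed FBS and allowed 6 hr to adhere, to test compounds overnight (16 hr, 37 C) before measuring luciferase with ONE-Glo.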

[21] = qHTS assay for small molecule antagonists of the retinoid-related orphan receptor gamma (ROR-gamma) signaling pathway - cell viability counter screen (AID 720652; active means well fitted curve in the direction sought with a large enough effect in the repeat runs; an effect the other way counts as inactive or inconclusive;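 further: series mostly up to about 92 µM; compound exposure lasted 16 hr before ATP read; on the % scale 0 is the no-effect control and ±100 the full control effect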)
In short: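 Luminescence from CellTiter-Glo after 30 min at room temperature reported cellular ATP as the cytotoxicity measure. Cells were the CHO reporter line with doxycycline-induced ROR-gamma expression, exposed to compound for 16 hr at 37 C.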

[22] = qHTS assay for small molecule agonists of the antioxidant response element (ARE) signaling pathway measured by Nrf2-dependant transcriptional activity - cell viability counter screen (AID 720653; active means well fitted curve in the direction sought with a large enough effect in the repeat runs; an effect the other way counts as inactive or inconclusive; further: on the % scale 0 is the no-effect control and ±100 the full control effect); settings: ARE-bla HepG2 viability, CellTiter-Glo ATP luminescence, 16 h; max response: stronger effect = lower value
In short: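 Cytotoxicity counter screen: intracellular ATP quantified by CellTiter-Glo luminescence in the same ARE-bla HepG2 plates, after 16 h compound exposure and a 2 h beta-lactamase substrate step.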

[23] = qHTS assay for cell viability of HEK293 cells (AID 743288); settings: ATP luminescence (CellTiter-Glo), 18 h; max response: stronger effect = lower value; further: on the % scale 0 is the no-effect control and ±100 the full control effect; nearly all actives have a fitted effect of over 50% in size
In short: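 Luminescent ATP quantitation served as the viability read-out. Cells (parental HEK293, 2,000/well) received compounds after at least 5 h at 37 C and were exposed for 18 h before a 30 min room-temperature reagent step.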

[24] = qHTS assay for cell viability of the p53RE-bla HCT-116 cell line (AID 743292); further: on the % scale 0 is the no-effect control and ±100 the full control effect; nearly all actives have a fitted effect of over 55% in size
In short: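 In this qHTS counter-screen, metabolically competent p53RE-bla HCT-116 cells were counted via their ATP content. Compounds were applied for 16 h at 37 C and luciferase-coupled luminescence was measured.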

[25] = biological target: Nuclear receptor subfamily 1 group I member 2 (Rattus norvegicus) (UniProt Q9R1A7); assay: qHTS assay for small molecule activators of the rat pregnane X receptor (rPXR) signaling pathway (AID 651751; call rule not given here; further: 0% is about no effect); settings: rPXR reporter cells, luciferase (One-Glo), 24 h
Chain of Nuclear receptor subfamily 1 group I member 2 (Rattus norvegicus) (Q9R1A7 whole entry, looked up): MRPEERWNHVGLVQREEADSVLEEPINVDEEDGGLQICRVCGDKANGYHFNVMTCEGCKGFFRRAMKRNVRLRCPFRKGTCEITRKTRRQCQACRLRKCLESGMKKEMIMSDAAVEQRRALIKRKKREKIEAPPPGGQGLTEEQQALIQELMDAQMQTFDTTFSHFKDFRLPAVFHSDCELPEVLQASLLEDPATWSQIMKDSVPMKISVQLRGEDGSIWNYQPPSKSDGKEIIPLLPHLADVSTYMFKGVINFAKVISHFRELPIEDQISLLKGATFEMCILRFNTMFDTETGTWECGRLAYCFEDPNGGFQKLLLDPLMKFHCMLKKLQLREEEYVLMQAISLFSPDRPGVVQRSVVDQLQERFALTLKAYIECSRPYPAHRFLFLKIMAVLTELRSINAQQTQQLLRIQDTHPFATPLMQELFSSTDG

[26] = qHTS assay for small molecule activators of the human pregnane X receptor (PXR) signaling pathway (AID 720659; call rule not given here; further: 0% is about no effect)

CC(CCC(=O)O)(c1ccc(O)cc1)c1ccc(O)cc1
0.685% and -9.17%: max response [8]
-8.9% and -10.2%: max response [6]
inactive: outcome [1] | outcome [2] | Potency [3] | Potency [4] | Potency [5] | Potency [7] | max response [9] 11.2% and 0.834% | activity change % (negative = inhibition) [10] -0.624% | Potency [11] | Potency [12] | activation [13] -5.03% and -5.24% | activation [14] 0.0681% and 0.181% | Potency [15] | Potency [16] | Potency [17] | activation [18] 2.27% and -1.21% | max response [19] -9.77% and -1.13% | Potency [20] | Potency [21] | max response [22] -5.33% and -3.83% | max response [23] -3.82% and -8.09% | Potency [24] | max response [25] -1.81% and -3.54% | outcome [26]
